Mtb UGM inh = Mtb UDP-galactopyranose mutase inhibition; 0.06% of 320,000 active; purified UGM, fluorescence polarization probe displacement; inhibition, % at 10 µM; P9WIQ1; AID 504406; in the data active = inhibition above about 10%, passing the limit was not always enough; inconclusive = no clear call, values can overlap the other calls
Mtb bLac sens = beta-lactam sensitization of Mtb H37Rv; 0.27% of 330,000 active; AID 434955; inhibition, % at 25 µM; M. tuberculosis H37Rv growth with meropenem, percent inhibition; call rule not given here;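 note: growth measured after seven days incubation then overnight dye step; 0% = bacteria only wells and 100% = bacteria with antibiotic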
Vc quorum ag = quorum light induction in luxS cqsA deficient V. cholerae. V. cholerae BH1578 lux reporter, luminescence, 6 h. activation, % at 18.7 µM. 0.16% of 350,000 active. AID 588436; in the data active = activation mostly above about 9.7%, no sharp cut-off; inconclusive = no clear call, values can overlap the other calls; inactive = mostly below about 3.7%
FadD28 binding = inhibitors of Mycobacterium tuberculosis FadD28 bisubstrate binding; FadD28 bisubstrate probe binding, fluorescence polarization; inhibition, % at 12.5 µM; 0.22% of 360,000 active; in the data active = inhibition above about 8.5%, passing the limit was not always enough; inconclusive = no clear call, values can overlap the other calls
PrP UTR inh = inhibition of PrP 5' UTR reporter expression | cell-based PrP 5' UTR mRNA reporter, plate reader | inhibition, % (concentration not given with the values) | 0.35% of 340,000 active; in the data active = inhibition above about 52%; note: 0 = median of the neutral control wells
Rv3671c inh = inhibitors of M. tuberculosis serine protease Rv3671c; 0.048% of 320,000 active; P9WHR9; inhibition, % at 5.96 µM; in the data active = inhibition above about 38%;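 note: extracellular domain of Rv3671c used as enzyme; 0% = enzyme with DMSO and 100% = no enzyme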
Target sequence (P9WHR9 whole entry, looked up, the tested form may be a part): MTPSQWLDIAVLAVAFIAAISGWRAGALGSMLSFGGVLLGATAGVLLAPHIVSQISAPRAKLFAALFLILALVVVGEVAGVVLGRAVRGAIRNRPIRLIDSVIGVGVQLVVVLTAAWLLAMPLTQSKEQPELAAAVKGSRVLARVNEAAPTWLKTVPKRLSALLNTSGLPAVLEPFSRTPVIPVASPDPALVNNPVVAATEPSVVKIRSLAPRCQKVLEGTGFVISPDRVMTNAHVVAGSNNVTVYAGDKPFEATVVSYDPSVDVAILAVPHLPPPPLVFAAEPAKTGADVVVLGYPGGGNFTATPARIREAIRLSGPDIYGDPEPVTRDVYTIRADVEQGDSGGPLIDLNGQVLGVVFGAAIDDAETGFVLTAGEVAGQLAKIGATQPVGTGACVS
PrP 5UTR single = prion 5' UTR mRNA inhibition, cherry-pick retest; inhibition, % at 2.5 µM; 48% of 1,100 active; shares compounds with PrP UTR inh; AID 504592; cell-based prion protein 5' UTR reporter, plate reader; in the data active = inhibition above about 54%; inconclusive = no clear call, values can overlap the other calls
Starred values were filed as active, the others as inactive; i = inactive; ? = inconclusive; . = no result shown. In the library only some 0.76% were active in any assay of this set; here they are far more common.

SMILES	Mtb UGM inh	Mtb bLac sens	Vc quorum ag	FadD28 binding	PrP UTR inh	Rv3671c inh	PrP 5UTR single
COc1ccc(C2=Nn3c(nnc3-c3ccccc3OC)SC2)cc1OC	-0.1	3.3	-0.2	-1.7	56.0*	-0.2	77.5*
COC(=O)c1ccccc1NC(=O)C(C)c1ccc([N+](=O)[O-])cc1 (stereo not drawn)	0.1	5.1	-2.7	-4.9	63.6*	-6.5	2.0
Cc1cccc(/C=C2\CCC(=C3SCCCS3)C2=O)c1	-1.8	63.7	-0.3	-1.5	54.8*	1.7	?
CCn1c2ccccc2c2cc(NC(=O)COC(=O)c3cc(Cl)c(N)cc3OC)ccc21	-0.8	38.0	i	-2.7	-32.0	0.4	.
COC(=O)[C@@]1(C)[C@H]2C(=O)N(Cc3ccccc3)C(=O)[C@H]2[C@H]2CN(C)C(=NC3CCCCC3)N21	.	.	-1.1	-1.4	-14.5	.	.
Cc1ccc(C)c(S(=O)(=O)NCc2ccc(C(=O)N3CCCCC3C)cc2)c1 (stereo not drawn)	0.8	-5.5	-0.2	-3.7	-13.6	-1.4	.
CCC1SC(CC)C(=O)N(CC(=O)Nc2ccc3c(c2)OCO3)C1=O (stereo not drawn)	6.2	-8.4	0.4	-1.8	-20.2	-7.5	.
COCCNC(=O)C1CCCN(C(=O)c2cc(-c3cccs3)oc2C)CC1 (stereo not drawn)	.	.	i	-1.2	.	.	.
CCC1(O)C(=O)OCc2c1cc1n(c2=O)Cc2cc3c(N)cccc3nc2-1 (stereo not drawn)	.	.	-5.6	-1.7	52.8*	.	90.3*
CC(=O)O[C@H]1C(=O)[C@@]2(C)[C@H]([C@H](OC(=O)c3ccccc3)[C@]3(O)C[C@H](OC(=O)[C@H](O)[C@@H](NC(=O)c4ccccc4)c4ccccc4)C(C)=C1C3(C)C)[C@]1(OC(C)=O)CO[C@@H]1C[C@@H]2O	-0.6	-7.2	3.6	-0.2	55.0*	-16.8	88.5*
CCN(CC(=O)Nc1ccc(OC)cc1)CC(=O)Nc1sc2c(c1C(=O)OC)CCCC2	.	65.1	i	-2.1	-24.9	-2.1	.
CN(C(=O)CSc1nc(-c2ccccc2)cs1)C1CCS(=O)(=O)C1 (stereo not drawn)	0.6	0.2	.	0.9	84.8*	1.5	-30.0
NC(Cc1ccc(O)cc1)c1cn([C@@H](CCC(=O)O)C(=O)N2CCNCC2)nn1 (stereo partly drawn)	0.6	-1.7	-0.8	-1.7	64.0*	4.3	-1.8
CC(OC(=O)CCN=C1NS(=O)(=O)c2ccccc21)C(=O)NCc1ccccc1 (stereo not drawn)	-1.0	-8.6	1.1	-2.1	66.6*	-0.7	-14.2
COc1cccc2c1C(=O)c1c(O)c3c(c(O)c1C2=O)CC(O)(C(C)=O)CC3OC1CC(N(C)C)C(O)C(C)O1 (stereo not drawn)	.	.	16.7	60.2*	87.6*	.	90.5*
COc1cc(OC)cc(-c2cc3cc4c(cc3cn2)OCO4)c1	4.1	5.6	i	-10.0	62.4*	-20.6	80.6*
Fc1ccc(-n2nnc(-c3cnc4ccccc4c3)n2)cc1	-0.8	-5.5	i	-2.2	71.5*	-4.2	53.6*
C[C@@H]1O[C@@H](O[C@H]2C[C@@H](O)[C@]3(CO)[C@H]4[C@H](O)C[C@]5(C)[C@@H](C6=CC(=O)OC6)CC[C@]5(O)[C@@H]4CC[C@]3(O)C2)[C@H](O)[C@H](O)[C@H]1O	1.9	-0.6	4.2	-0.9	92.0*	1.5	90.3*
Nc1ncnc2c1ncn2[C@@H]1O[C@H](CNCc2ccc(OCC(=O)Nc3ccccn3)cc2)[C@@H](O)[C@H]1O	-0.6	-2.2	i	?	87.1*	-3.4	-19.1
Cc1cccc(C)c1NC(=O)Nc1nnc([C@H]2C[C@H](O)[C@@H](CO)O2)s1	.	.	-0.4	0.1	.	.	.
Cc1nn(-c2ccccc2)c(Cl)c1C(=O)NCCCCNC(=O)c1c(C)nn(-c2ccccc2)c1Cl	0.0	-4.0	i	-1.6	74.4*	-5.1	6.2
CCOc1cccc(CNc2nnnn2C)c1	-0.4	-0.1	6.1	-2.6	-26.0	-3.1	.
CC(NC(=O)COC(=O)c1ccc(N2CCCC2=O)cc1)c1ccc(F)cc1 (stereo not drawn)	-1.0	-1.4	i	-3.6	-15.3	1.4	.
CC1(c2nnc(Cc3ccccc3)o2)CC(c2ccc(OC(F)(F)F)cc2)=NO1 (stereo not drawn)	0.4	-11.3	-2.4	-3.8	-11.1	-6.7	.
O=C1C(=C2SCCCS2)CC/C1=C\c1ccc(F)cc1	3.0	-13.9	-1.1	-2.3	83.7*	3.1	84.1*
SMILES	Mtb UGM inh	Mtb bLac sens	Vc quorum ag	FadD28 binding	PrP UTR inh	Rv3671c inh	PrP 5UTR single
COc1ccc(NC(=O)COC(=O)CCc2ccc(S(=O)(=O)N3CCOCC3)cc2)cc1Cl	2.8	-8.6	i	-2.9	2.8	-6.0	.
CC(=C\c1ccccc1)/C=C1/SC(=S)N(CCCC(=O)O)C1=O	5.6	8.2	-0.6	.	8.0	.	.
COc1ccc(OC)c(-c2nnc3n2N=C(c2ccc(OC)c(OC4CCOC4)c2)CS3)c1 (stereo not drawn)	1.8	1.9	i	-0.8	71.7*	7.6	81.2*
CCc1nnc(NC(=O)c2ccc3ccccc3n2)s1	1.5	89.9	-0.9	-0.6	-35.4	5.3	.
CCc1nc2c(OCc3cc(Cl)cc(Cl)c3)cccn2c1N(C)C(=O)c1ccc(C)cc1	.	.	-0.2	-5.3	.	.	.
CC(=O)Nc1cc(C)ns1	.	.	i	-1.9	68.8*	.	?
CN(Cc1ccccc1)C(=O)COC(=O)c1cncc(Br)c1	-1.2	-1.4	0.3	-1.8	71.5*	2.8	-13.8
COc1cccc2c1C(=O)c1c(O)c3c(c(O)c1C2=O)C[C@@](O)(C(=O)CO)C[C@@H]3O[C@H]1C[C@H](N)[C@H](O)[C@H](C)O1	39.9*	97.1	-0.3	63.4*	88.5*	30.3	92.5*
CCC(C)Sc1ccc([C@H]2N[C@@](Cc3ccccc3)(C(=O)OC)[C@H]3C(=O)N(CC)C(=O)[C@@H]23)cc1OC (stereo partly drawn)	-4.2	-2.5	i	-1.9	-17.4	0.0	.
COc1ccc(-c2oc3cccnc3c2/C=C/c2ccc(OC)c(OC)c2)cc1	3.0	12.5	i	-0.6	-16.9	-4.4	.
COc1ccc(CCNc2ccc(C(=O)O)cc2[N+](=O)[O-])cc1OC	-1.7	5.2	-0.9	-1.0	61.8*	-12.6	9.6
COc1ccccc1C(=O)NC(CCSC)C(=O)OCC(=O)N1CCN(S(=O)(=O)c2ccc(C)cc2)CC1 (stereo not drawn)	.	.	2.8	-1.9	-10.3	.	.
COc1ccc(/C=C/C(=O)c2cc(F)ccc2OC(=O)c2ccccc2OC)cc1OC	.	.	.	-5.2	47.3	.	?
CC(=O)Nc1ccc2c(c1)Cc1c-2cc(Cl)c(NC(C)=O)c1Cl	.	.	-3.3	-4.2	-29.0	.	.
COc1ccc(OC)c(Nc2c3c(nc4ccccc24)CCC3)c1	0.2	9.2	i	-3.3	73.6*	1.4	87.1*
C[C@]12CC[C@H]3[C@@H](CCC4=CC(=O)CC[C@@]43C)[C@@H]1CC[C@@H]2C(=O)CO	-1.2	4.9	4.2	-0.3	76.1*	-3.9	-16.0
Cc1ccc(-n2cccn2)c([C@@H]2C[C@H]3CN(C)C(=O)[C@]34CCCN24)c1	.	0.6	i	-0.6	67.5*	-2.4	-14.1
Cc1ccccc1N1C(=O)CC2(CCCC2)CC1=O	1.9	-0.9	-0.3	-1.6	81.7*	-2.5	-7.0
O=C1C(=Cc2ccc(F)cc2)Cc2ccccc21	.	.	.	-1.2	.	.	.
COC(=O)Cc1ccc(NC(=O)c2ccc(C(C)(C)C)cc2)cc1	-1.0	67.2	3.0	-3.8	78.9*	-3.9	64.9*

Screening results from PubChem BioAssay.
